In the supplement of paper PMC6555819:

Assays:
Test in all cases: PBM binding z-score (relative to random genomic background probes); higher = stronger binding; sequences stand for … in GC…GCGATTGACAGCGTAGAATGAAGG
[1] = system: PPARg:RXRa DBDmut IVT, anti-RXR (DBD mutation: RXRa K156A/R161A, NR concentration 270 nM, RXRa partner concentration 90 nM)
Outline: (§1)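 Random background probes are the reference for binding z-scores. These scores derive from regression-normalized fluorescence on custom Agilent 4×180K protein-binding microarrays incubated 1 h with ligand-free nuclear receptor dimers. Binding was detected with antibodies against each partner (one per run).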

[2] = system: PPARg:RXRa IVT, anti-PPARg (NR concentration 270 nM, RXRa partner concentration 90 nM)
Outline: as §1

[3] = system: PPARg DBDmut:RXRa IVT, anti-PPARg (DBD mutation: PPARg1 K132A/R137A, NR concentration 270 nM, RXRa partner concentration 90 nM)
Outline: as §1

[4] = system: PPARg DBDmut IVT, anti-PPARg (DBD mutation: PPARg1 K132A/R137A, NR concentration 270 nM)
Outline: as §1

[5] = system: PPARg homodimer (NR concentration 180 nM)
Outline: as §1

[6] = system: PXR:RXRa (NR concentration 270 nM, RXRa partner concentration 90 nM)
Outline: as §1

[7] = system: PXR homodimer (NR concentration 270 nM)
Outline: as §1

[8] = system: RARa:RXR (NR concentration 270 nM, RXRa partner concentration 90 nM)
Outline: as §1

[9] = system: RARa homodimer (NR concentration 270 nM)
Outline: as §1

[10] = system: RARb:RXRa (NR concentration 270 nM, RXRa partner concentration 90 nM)
Outline: as §1

[11] = system: RARb homodimer (NR concentration 270 nM)
Outline: as §1

[12] = system: RARg:RXRa (NR concentration 270 nM, RXRa partner concentration 90 nM)
Outline: as §1

[13] = system: RARg homodimer (NR concentration 270 nM)
Outline: as §1

[14] = system: RXRa DBDmut IVT, anti-RXR (DBD mutation: RXRa K156A/R161A, NR concentration 90 nM)
Outline: as §1

[15] = system: RXRa homodimer (NR concentration 180 nM)
Outline: as §1

[16] = system: THRa:RXRa (NR concentration 90 nM, RXRa partner concentration 90 nM)
Outline: as §1

[17] = system: THRa homodimer (NR concentration 90 nM)
Outline: as §1

[18] = system: VDR homodimer (NR concentration 270 nM)
Outline: as §1

Row | Sequence | PBM binding z-score [1] | PBM binding z-score [2] | PBM binding z-score [3] | PBM binding z-score [4] | PBM binding z-score [5] | PBM binding z-score [6] | PBM binding z-score [7] | PBM binding z-score [8] | PBM binding z-score [9] | PBM binding z-score [10] | PBM binding z-score [11] | PBM binding z-score [12] | PBM binding z-score [13] | PBM binding z-score [14] | PBM binding z-score [15] | PBM binding z-score [16] | PBM binding z-score [17] | PBM binding z-score [18]
1 | CGAACTAGGTCAAGAACAGTGAATCTCCGCACGC | 8.01 | 8.06 | 0.866 | 0.438 | 1.15 | 0.968 | -0.254 | 1.69 | 0.13 | 3.69 | 2.48 | 3.31 | 4 | 1.65 | 2.36 | 2.33 | 0.755 | 0.197
2 | TGGAGTAGGTTAGGGGCATTCAGAATGGCGTCGA | 2.77 | 3.44 | 1.09 | 0.719 | 2.02 | 1.18 | 1.43 | 0.932 | 0.935 | 1.6 | 1.6 | 0.847 | 0.846 | -0.404 | 0.803 | 1.51 | 1.06 | 1.57
3 | ATATGTAGGTTAAGGGTCATTCAAGTTGGTTCGC | 7.49 | 7.7 | 1.56 | 1.82 | 3.15 | 5.92 | 1.73 | 5.73 | 1.9 | 3.79 | 4.23 | 4.98 | 4.09 | 1.9 | 6.39 | 4.2 | 1.78 | 3.88
4 | CGTCCAAGGTCAAGGCCAGTGAAAGAGACTCGAA | 2.93 | 3.4 | 0.269 | -0.184 | 2.5 | 3.44 | 0.449 | 4.09 | 0.0458 | 5.19 | 3.8 | 5.88 | 6.13 | 3.31 | 5.24 | 3.71 | 2.15 | 1.61
5 | GCATATAGGTAATACAAGGTAAAAGTCCGATTGT | 3.98 | 2.51 | 0.397 | 1.1 | 0.166 | 0.0106 | -0.11 | 0.364 | 0.741 | -0.207 | -0.415 | 0.25 | 0.58 | 0.137 | 0.294 | 3.49 | 0.0793 | -0.0351
6 | TCACGGAGGACACGAAGGTCAGAGCTTTCCAGAG | 1.52 | 0.826 | -1.19 | -0.604 | 1.45 | 1.98 | 1.22 | 2.3 | 0.266 | 3.44 | 3.7 | 3.41 | 3.86 | 0.991 | 1.91 | 2.73 | 0.917 | 1.42
7 | CCGACTGGGGCCGAAAGGTTACCATACCATCCGG | -0.423 | 0.138 | -1.16 | -1.62 | 0.848 | 1.29 | -0.286 | 1.78 | -0.324 | 2.01 | 2.41 | 2.18 | 1.28 | -0.679 | 2.15 | 1.14 | -0.247 | -0.349
8 | CATACAGGGTCAGATAGGCCAGAGTAGGGACGGC | 0.492 | 2.13 | 1.29 | 1.07 | 2.72 | 2.05 | 0.241 | 2.94 | 0.209 | 3.55 | 2.99 | 4.18 | 4.16 | 1.83 | 3.75 | 2.81 | 0.777 | 1.47
9 | CCTGGTTGGTCAAGGTCACACACGCTATAGGTAC | 1.12 | 3.26 | 0.676 | 0.0653 | 3.15 | 4.44 | 2.85 | 4.78 | 2.07 | 4.41 | 4.45 | 4.58 | 4.71 | 1.46 | 4.69 | 4.36 | 4.54 | 3.51
10 | AATACAGGGTCATCGTAGGCCGGAGTACGCACAG | 2.7 | 4.02 | 1.63 | 1.58 | 2.22 | 4.4 | 0.419 | 4.74 | 0.979 | 4.17 | 3.49 | 5.55 | 5.08 | 3.69 | 6.23 | 4.13 | 1.46 | 3.63
11 | CAAACTAGCTCAAGGTCAAAGTCGGTTTGTGCCA | 1.26 | 1.78 | -0.371 | -0.234 | 2.07 | 4.39 | 2.66 | 4.08 | 0.525 | 3.88 | 4.04 | 4.12 | 3.84 | 2.23 | 4.51 | 3.95 | 3.59 | 3.7
12 | ATCGAAAGGTCGATGTGAGTATAGAGAAAGGGAA | 0.226 | 1.15 | 1.83 | 0.629 | 0.753 | 1.77 | 0.123 | 2.36 | 0.145 | 3.26 | 1.41 | 3.16 | 3.01 | 1.16 | 2.9 | 1.37 | -0.864 | 0.177
13 | CCTATTAGTTGACCATAACGGCAACCGAAGCTCG | 0.934 | 0.243 | 0.836 | 1.13 | 2.08 | 0.499 | 1.25 | 0.72 | 2.49 | 0.584 | 1.01 | 0.618 | 0.817 | 0.595 | 0.625 | 0.388 | 0.93 | 1.08
14 | CAAACAAGGTCAAGGTCAAAGTCGGTTTGTGCCA | 5.99 | 6.6 | 3.37 | 1.15 | 4.82 | – | 3 | 6.86 | 2.95 | – | 5.74 | – | 7.76 | 4.13 | – | 4.6 | 4.5 | 5.71
15 | TGAATGAGGTTATAAGATCATGGAACGTTGCAAA | 1.37 | 2 | 1.44 | 0.209 | -0.119 | 1.1 | -0.359 | 1.96 | -0.439 | 1.13 | 0.204 | 1.76 | 0.935 | 0.832 | 2.42 | 1.71 | 0.0513 | 0.42
16 | CAAACTAGGTCAAAGGTCAAAGGCGAGCCAACCA | 8.87 | 9.3 | 4.87 | 2.24 | 4.33 | 6.93 | 1.55 | 9.2 | 2.6 | 5.86 | 5.32 | 9.06 | 7.75 | 3.02 | 10.4 | 4.91 | 1.64 | 3
17 | CCTACTGGGCCCTTCAGAGGTCATTGATCATATG | 0.668 | 1.66 | -0.729 | -0.628 | 3.64 | 4.97 | 1.92 | 4.84 | 0.707 | 2.58 | 3.67 | 3.27 | 2.24 | -0.326 | 3.49 | 2.94 | 1.18 | 3.23
18 | GCTCGGAGGTCAAGGTCAGAGCTTTGTCCGTAGA | 3.94 | 4.68 | -0.342 | -0.512 | 4.12 | 5.61 | 1.32 | 6.17 | 2.29 | 5.37 | 5.13 | 7.02 | 7.59 | 3.19 | 7.07 | 4.24 | 2.72 | 3.21
19 | TCAATTAGTTGATTAGGGCAACCGAAACAGCGGA | 2.01 | 1.32 | 0.608 | 0.646 | -0.173 | 0.326 | 0.219 | 0.567 | 0.493 | 0.665 | 0.454 | 0.298 | 0.178 | 0.983 | 0.591 | 0.541 | 0.0743 | 0.229
20 | ACTATTAGTTGAGACGAGGGCAACCTATAGGTTG | -0.0527 | 0.486 | 1.43 | 1.25 | 0.36 | 1.39 | 0.585 | 1.09 | 0.942 | 0.936 | 1.39 | 0.509 | 0.764 | 0.356 | 0.544 | 2.63 | 0.429 | 0.902
21 | TAGCCTAGGTCATGGACCAGTATACCACGCGAAC | 1.67 | 3.14 | 0.484 | 0.282 | 1.64 | 1.69 | -0.467 | 2.85 | -0.128 | 3.77 | 2.8 | 4.03 | 4.21 | 0.316 | 3.56 | 3.18 | 1.13 | 0.57
22 | CTCGAAAGGTCTGTTGAGGTGAGTATACGGATAA | -0.464 | 0.358 | 0.678 | 0.237 | 0.0956 | 0.48 | -0.39 | 1.61 | -0.325 | 1.47 | 0.88 | 0.827 | 1.16 | -0.237 | 0.536 | 4.3 | 1.12 | -0.104
23 | CCAGACACGTGAAAGGTAACTCAGTCTGGTACGC | -0.261 | -0.369 | -0.212 | -0.126 | -0.0268 | -0.338 | -0.312 | -0.206 | 0.0098 | 0.231 | -0.128 | -0.098 | 0.0725 | 0.166 | 0.263 | 0.166 | -0.268 | -0.17
